Assay results reported in PubChem BioAssay.
Inconclusive results are not listed. For part of these data: Entries with a potency or affinity are not part of this list. Activity calls are given as the source filed them. No stated cut-off is given here; in the data, active means fluorescence slope change above about 50%; inconclusive means mostly about 31% to 49%; inactive means weaker than that.

Columns and labels:
[1] = molecular target: ATP-dependent translocase ABCB1 (Homo sapiens) (UniProt P08183); experiment: MDR1 (ABCB1) efflux transporter inhibition, cell-based (AID 377); details: MDR1-expressing cells, fluorescent substrate accumulation slope; stronger effect = higher value; concentration not given here
[2] = polyglutamine-triggered caspase-3 activation inhibitors, cell-based (AID 1583); details: polyglutamine-induced caspase-3 activation, cell assay; stronger effect = higher value;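 tested at 10 µM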
[3] = suppressors of polyQ aggregation in yeast, 75Q-TubU reporter (AID 1593); details: Yeast 75Q polyglutamine aggregation reporter
[4] = rescue of polyQ-huntingtin neuronal dysfunction in worms, whole organism, C. elegans mechanosensory neurons, N-terminal huntingtin (AID 1599); details: touch response, stronger effect = higher value
[5] = inhibitors of mitochondrial cytochrome c release, biochemical, purified mitochondria (AID 1603); details: stronger effect = lower value;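 further: mouse liver mitochondria challenged with calcium chloride; signal normalized to the plate average as 100%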
[6] = inhibitors of polyQ protein aggregation (AID 1604); details: polyglutamine-induced protein aggregation inhibition assay; stronger effect = higher value; tested at 2.5 µM

Chain of ATP-dependent translocase ABCB1 (Homo sapiens) (P08183 whole entry, looked up): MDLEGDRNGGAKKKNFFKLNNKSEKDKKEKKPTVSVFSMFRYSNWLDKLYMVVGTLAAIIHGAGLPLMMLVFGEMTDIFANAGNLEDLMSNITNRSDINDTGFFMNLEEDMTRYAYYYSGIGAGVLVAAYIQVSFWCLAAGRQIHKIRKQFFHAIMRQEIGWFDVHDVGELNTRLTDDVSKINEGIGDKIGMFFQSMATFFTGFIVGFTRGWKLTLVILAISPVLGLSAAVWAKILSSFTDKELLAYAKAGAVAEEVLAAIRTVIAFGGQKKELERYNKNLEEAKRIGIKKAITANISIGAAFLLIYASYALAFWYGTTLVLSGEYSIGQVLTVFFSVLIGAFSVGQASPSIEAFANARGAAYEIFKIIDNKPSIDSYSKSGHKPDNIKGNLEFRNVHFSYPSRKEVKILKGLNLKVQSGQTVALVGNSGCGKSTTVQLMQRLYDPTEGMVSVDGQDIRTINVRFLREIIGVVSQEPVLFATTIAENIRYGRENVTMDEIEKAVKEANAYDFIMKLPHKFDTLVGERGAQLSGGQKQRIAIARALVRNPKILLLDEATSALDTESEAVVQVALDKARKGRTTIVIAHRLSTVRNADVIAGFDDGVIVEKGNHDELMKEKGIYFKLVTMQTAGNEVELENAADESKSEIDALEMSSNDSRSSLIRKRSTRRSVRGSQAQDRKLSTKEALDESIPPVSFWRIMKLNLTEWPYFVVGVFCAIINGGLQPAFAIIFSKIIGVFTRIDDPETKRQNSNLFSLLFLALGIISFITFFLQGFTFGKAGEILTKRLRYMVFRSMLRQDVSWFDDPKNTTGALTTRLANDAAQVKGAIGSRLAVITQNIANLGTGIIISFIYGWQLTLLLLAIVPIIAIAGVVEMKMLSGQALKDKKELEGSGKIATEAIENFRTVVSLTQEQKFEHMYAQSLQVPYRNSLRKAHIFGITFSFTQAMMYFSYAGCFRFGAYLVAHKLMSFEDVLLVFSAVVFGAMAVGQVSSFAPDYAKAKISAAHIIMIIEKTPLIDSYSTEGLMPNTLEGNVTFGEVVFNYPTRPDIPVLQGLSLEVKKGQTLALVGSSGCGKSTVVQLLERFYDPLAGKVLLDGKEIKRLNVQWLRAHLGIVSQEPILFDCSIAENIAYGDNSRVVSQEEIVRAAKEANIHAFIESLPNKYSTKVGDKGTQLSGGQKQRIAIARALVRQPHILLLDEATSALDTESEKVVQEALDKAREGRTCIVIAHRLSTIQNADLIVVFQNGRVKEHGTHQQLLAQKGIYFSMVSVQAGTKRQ

## Nc1c(Br)cc(Br)cc1CNC1CCC(O)CC1 (stereo not given)
[1]
  fluorescence slope change: 57.2% (active)
[2]
  inhibition: -21.8%
[3]
  score: 1.12
[4]
  rescue above control: -1.56
[5]
  cytochrome c release ratio: 1.08
[6]
  inhibition of aggregation: 54.5%

## NCCCC[C@H](N[C@@H](CCc1ccccc1)C(=O)O)C(=O)N1CCC[C@H]1C(=O)O
[1]
  fluorescence slope change: 60.6% (active)
[2]
  inhibition: -0.18%
[3]
  score: 0.98
[4]
  rescue above control: -7.67
[5]
  cytochrome c release ratio: 1.03
[6]
  inhibition of aggregation: 45.6%

## CC(C)(Oc1ccc(CCNC(=O)c2ccc(Cl)cc2)cc1)C(=O)O
[1]
  fluorescence slope change: 88.6% (active)
[2]
  inhibition: -1.59%
[3]
  score: 1.19
[4]
  rescue above control: -10.8
[5]
  cytochrome c release ratio: 0.96
[6]
  inhibition of aggregation: 61%

## CN1Cc2c(N)cccc2C(c2ccccc2)C1 (stereo not given)
[1]
  fluorescence slope change: 80.5% (active)
[2]
  inhibition: 63.6%
[3]
  score: 1.13
[4]
  rescue above control: -9.83
[5]
  cytochrome c release ratio: 0.88
[6]
  inhibition of aggregation: 75%

## CCCCC1(COC(=O)CCC(=O)O)C(=O)N(c2ccccc2)N(c2ccccc2)C1=O
[1]
  fluorescence slope change: 4.7% (inactive)
[2]
  inhibition: 9.48%
[3]
  score: 1.11
[4]
  rescue above control: 9.03
[5]
  cytochrome c release ratio: 1.09
[6]
  inhibition of aggregation: 57.1%

## Nc1cc(-c2ccncc2)c[nH]c1=O
[1]
  fluorescence slope change: 8.3% (inactive)
[2]
  inhibition: -0.86%
[3]
  score: 1.14
[4]
  rescue above control: 4.19
[5]
  cytochrome c release ratio: 0.91
[6]
  inhibition of aggregation: 17.8%

## OCC(O)CN1CCN(c2ccccc2)CC1 (stereo not given)
[1]
  fluorescence slope change: 54.1% (active)
[2]
  inhibition: 9.99%
[3]
  score: 1.44
[4]
  rescue above control: 10.9
[5]
  cytochrome c release ratio: 0.72
[6]
  inhibition of aggregation: 68.2%

## CCN(CC)CCOC(=O)C(c1ccccc1)C1CCCCC1 (stereo not given)
[1]
  fluorescence slope change: 89.7% (active)
[2]
  inhibition: 14.6%
[3]
  score: 1.92
[4]
  rescue above control: 0.94
[5]
  cytochrome c release ratio: 1.03
[6]
  inhibition of aggregation: 6.35%

## CC1CCc2cc(F)cc3c(=O)c(C(=O)O)cn1c23 (stereo not given)
[1]
  fluorescence slope change: 50.2% (active)
[2]
  inhibition: 4.46%
[3]
  score: 1.12
[4]
  rescue above control: -5.46
[5]
  cytochrome c release ratio: 1.29
[6]
  inhibition of aggregation: 44.4%

## COCCc1ccc(OCC(O)CNC(C)C)cc1 (stereo not given)
[1]
  fluorescence slope change: 51% (active)
[2]
  inhibition: 9.55%
[3]
  score: 0.98
[4]
  rescue above control: -6.09
[5]
  cytochrome c release ratio: 0.97
[6]
  inhibition of aggregation: 69.7%
